In the library only some 1.2% were active in any assay of this set; here they are far more common.
Avidin fluor: compound fluoresces at 488/530 nm on avidin beads | fluorescence (KMESF) at 10 µM | compound fluorescence 488/530 nm, flow cytometry; stronger effect = higher value | actives 0.38% (n = 220,000); in the data active = fluorescence above about 47
RGS4-Gao reg: human RGS4-Galphao interaction regulation. P09471. Multiplexed bead flow cytometry, RGS4-Galphao binding; actives lie on both sides. binding response (% of control), % at 10 µM. actives 0.33% (n = 220,000); in the data active = binding response below about 49% or above about 150%; inactive = in between;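 also: fluorescent Galphao activated with aluminum fluoride binding bead-coupled RGS4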
Target sequence (P09471 whole entry, looked up): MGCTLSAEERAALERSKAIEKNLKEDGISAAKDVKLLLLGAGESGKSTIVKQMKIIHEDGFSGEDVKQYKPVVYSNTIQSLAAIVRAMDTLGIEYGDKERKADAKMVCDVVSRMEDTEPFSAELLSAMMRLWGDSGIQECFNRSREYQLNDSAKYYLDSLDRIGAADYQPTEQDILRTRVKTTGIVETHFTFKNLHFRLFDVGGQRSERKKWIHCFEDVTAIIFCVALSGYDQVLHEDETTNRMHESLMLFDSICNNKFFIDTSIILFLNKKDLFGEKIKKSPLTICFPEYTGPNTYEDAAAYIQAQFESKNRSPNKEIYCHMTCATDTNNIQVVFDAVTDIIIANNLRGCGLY
RGS16-Gao HTS: modulates binding between human RGS16 and Galphao; binding response (% of control), % at 10 µM; bead-based flow cytometry RGS16-Galphao binding, fluorescence; actives lie on both sides; actives 0.38% (n = 220,000); AID 1441;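 also: Galphao activated by GDP with aluminum fluoride before binding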
Target sequence (O15492 whole entry, looked up): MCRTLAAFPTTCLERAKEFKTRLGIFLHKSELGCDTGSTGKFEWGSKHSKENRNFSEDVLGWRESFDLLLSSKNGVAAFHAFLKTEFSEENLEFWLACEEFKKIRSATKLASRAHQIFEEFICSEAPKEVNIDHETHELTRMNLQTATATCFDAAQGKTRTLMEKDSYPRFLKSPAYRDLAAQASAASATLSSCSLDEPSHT
Target sequence (P09471 whole entry, looked up): as the sequence (P09471 whole entry, looked up) above
RGS7-Gao: human RGS7-Galphao interaction regulation; actives 0.35% (n = 220,000); P09471; Multiplexed bead flow cytometry, RGS7-Galphao binding; actives lie on both sides; binding response (% of control), % at 10 µM; in the data active = binding response below about 49% or above about 150%;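 also: fluorescent Galphao held in activated GDP-AlF4 state binding bead-coupled RGS7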
GSH bead fluor: GSH bead compound fluorescence profile; GSH beads flow cytometry, compound fluorescence 488/530 nm; stronger effect = higher value; actives 0.25% (n = 190,000); fluorescence (KMESF) at 10 µM; in the data active = fluorescence above about 89;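 also: glutathione beads carrying GST-tagged Bcl family fusion proteins plus one bare bead set; values are compound well signal with DMSO vehicle wells as background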
RGS8-Gao: human RGS8-Galphao interaction regulation | P09471 | multiplexed bead flow cytometry, RGS8-Galphao binding; actives lie on both sides | response (percent of control binding), % at 10 µM | actives 0.34% (n = 220,000); in the data active = response below about 60% or above about 140%; inactive = in between;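 also: Galphao activated as the GDP aluminium fluoride complex binding bead-coupled RGS8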
RGS-Gao: regulators of human RGS4-Galphao interaction; shares compounds with RGS16-Gao HTS; multiplexed bead flow cytometry, RGS–Galpha-o binding; actives 99% (n = 1,600); RGS4–Galpha-o binding response, % at 10 µM; AID 1504;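 also: fluorescently labeled Galpha-o bound to GDP with aluminium fluoride binding biotinylated RGS beads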
Avidin counter: interferes with biotinylated probe binding to avidin beads | inhibition, % at 10 µM | shares compounds with RGS16-Gao HTS | 1,700 tested, under 10 active | AID 1783 | streptavidin beads, fluorescein-biotin binding, flow cytometry;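 active = inhibition above 50%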;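 also: median green fluorescence of gated singlet beads compared with DMSO control wells; 0% = DMSO wells and 100% = complete loss of bead fluorescence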
RGS8-Gao single: confirmation of regulators of human RGS8-Galphao interaction | shares compounds with RGS16-Gao HTS | bead-based flow cytometry RGS8-Galphao binding, fluorescence; actives lie on both sides | binding response (% of control), % at 10 µM | actives 3% (n = 1,700) | AID 1836; in the data active = binding response below about 72% or above about 130%; inactive = in between;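 also: Galphao activated as GDP AlF4 complex before binding bead RGS8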
RGS7-Gao single: RGS7-Galphao interaction regulation, single point confirmation. shares compounds with RGS16-Gao HTS. bead-based flow cytometry RGS7-Galphao binding; actives lie on both sides. response (percent of control binding), % at 10 µM. actives 7.8% (n = 1,700). AID 1837; in the data active = response below about 75% or above about 130%; inactive = in between;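 also: fluorescent Galphao activated with GDP and aluminum fluoride binding bead-coupled RGS7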
RGS16-Gao single: RGS16-Galphao interaction regulation, single point confirmation | shares compounds with RGS16-Gao HTS | bead-based flow cytometry, RGS16-Galphao binding; actives lie on both sides | response (% of control binding), % at 10 µM | actives 4% (n = 1,700) | AID 1838; in the data active = response below about 74% or above about 130%; inactive = in between;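 also: Galphao activated as the GDP aluminium fluoride complex binding bead-coupled RGS16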
RGS4-Gao confirm: confirmation of regulators of human RGS4-Galphao interaction; shares compounds with RGS16-Gao HTS; AID 1840; RGS4-Galphao binding, multiplexed bead flow cytometry; actives lie on both sides; binding response (% of control), % at 10 µM; actives 4% (n = 1,700); in the data active = binding response below about 74% or above about 130%; inactive = in between
RGS19-Gao single: RGS19-Galphao interaction regulation, single point confirmation | shares compounds with RGS16-Gao HTS | bead-based flow cytometry RGS19-Galphao binding; actives lie on both sides | response (percent of control binding), % at 10 µM | actives 5% (n = 1,700) | AID 1841; in the data active = response below about 50% or above about 160%; inactive = in between;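 also: 100% = no compound control and 0% = blank background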
* hit, by the source's call; [ ] = another dose, or the depositor's remark. Unless noted, no rule for the calls is given here.

How did CCOc1ccccc1N1CCN(C(=O)c2ccc3[nH]c4c(c3c2)CCCC4)CC1 do in these assays?
Avidin fluor: 3; RGS4-Gao reg: 84; RGS16-Gao HTS: 24*; RGS7-Gao: 81; GSH bead fluor: 16; RGS8-Gao: 74; RGS-Gao: 84*; Avidin counter: 0; RGS8-Gao single: 100; RGS7-Gao single: 100; RGS16-Gao single: 99; RGS4-Gao confirm: 100; RGS19-Gao single: 93

How did CCOC(=O)COc1nc(-c2ccccc2)cc(-c2ccco2)c1C#N do in these assays?
Avidin fluor: 26; RGS4-Gao reg: 105; RGS16-Gao HTS: 101; RGS7-Gao: inconclusive; RGS8-Gao: 101

Results for Fc1ccc(-c2cc(C(F)(F)C(F)F)[nH]n2)cc1 ?
Avidin fluor: 79*; RGS4-Gao reg: 168*[activator]; RGS16-Gao HTS: 164; RGS7-Gao: inconclusive; RGS8-Gao: 111; Avidin counter: 2; RGS8-Gao single: 104; RGS7-Gao single: 106; RGS16-Gao single: 106; RGS4-Gao confirm: 107; RGS19-Gao single: 97

How did O=C1CSC(=S)N1Cc1cccnc1 do in these assays?
Avidin fluor: 8; RGS4-Gao reg: 103; RGS16-Gao HTS: 101; RGS7-Gao: 100; GSH bead fluor: 65; RGS8-Gao: 97

Results for O=C(Cn1cnc2ccccc2c1=O)N1CCc2ccccc2C1 ?
Avidin fluor: 21; RGS4-Gao reg: 93; RGS16-Gao HTS: 99; RGS7-Gao: 93; GSH bead fluor: 11; RGS8-Gao: 97

How did CCCCN(CCCC)CCCNC(=O)C12CN(Cc3ccccc3)CC1C(c1cccc([N+](=O)[O-])c1)=NO2 (stereo not drawn) do in these assays?
Avidin fluor: 8; RGS4-Gao reg: 102; RGS16-Gao HTS: 101; RGS7-Gao: 102; GSH bead fluor: 25; RGS8-Gao: 103

How did NS(=O)(=O)c1ccc(CCn2c(=S)[nH]c3ccccc3c2=O)cc1 do in these assays?
Avidin fluor: 3; RGS4-Gao reg: 102; RGS16-Gao HTS: 99; RGS7-Gao: inconclusive; RGS8-Gao: 103

Results for CCOP(=O)(OCC)C(C)(C)NC(=O)c1cc([N+](=O)[O-])cc([N+](=O)[O-])c1 ?
GSH bead fluor: 50; Avidin counter: -1; RGS8-Gao single: 104; RGS7-Gao single: 105; RGS16-Gao single: 104; RGS4-Gao confirm: 103; RGS19-Gao single: 92

Results for Cc1cc2c(C)cc(=O)oc2c2c1NCCC2 ?
Avidin fluor: 31; RGS4-Gao reg: 95; RGS16-Gao HTS: 96; RGS7-Gao: 95; GSH bead fluor: 13; RGS8-Gao: 99

Results for CC(c1ccco1)N(C(=O)c1ccc(F)cc1)c1ccccn1 (stereo not drawn) ?
Avidin fluor: 23; RGS4-Gao reg: 100; RGS16-Gao HTS: 104; RGS7-Gao: 100; GSH bead fluor: 7; RGS8-Gao: 100

Results for COC(=O)Cc1c(C)nc2nc(NCc3ccc(Cl)cc3)[nH]n2c1=O ?
Avidin fluor: 86*; RGS4-Gao reg: 155*[activator]; RGS16-Gao HTS: 178*[activator]; RGS7-Gao: 151*[activator]; GSH bead fluor: 15; RGS8-Gao: 118; Avidin counter: 2; RGS8-Gao single: 100; RGS7-Gao single: 100; RGS16-Gao single: 102; RGS4-Gao confirm: 100; RGS19-Gao single: 89

Results for COc1ccc(C(CC(=O)O)NS(=O)(=O)c2ccc(C)cc2)cc1OC (stereo not drawn) ?
Avidin fluor: 0; RGS4-Gao reg: 21*; RGS16-Gao HTS: 13*; RGS7-Gao: 12*; GSH bead fluor: 36; RGS8-Gao: 12*; Avidin counter: 0; RGS8-Gao single: 100; RGS7-Gao single: 98; RGS16-Gao single: 98; RGS4-Gao confirm: 100; RGS19-Gao single: 99

Results for CN(Cc1ccc(F)cc1)C(=O)c1ccc2c(c1)NC(=O)CS2 ?
Avidin fluor: 65*; RGS4-Gao reg: 116; RGS16-Gao HTS: 104; RGS7-Gao: 171*[activator]; GSH bead fluor: 24; RGS8-Gao: 99; RGS-Gao: 116*; Avidin counter: 2; RGS8-Gao single: 100; RGS7-Gao single: 97; RGS16-Gao single: 98; RGS4-Gao confirm: 99; RGS19-Gao single: 94

Results for CCO[C@H]1OC(C(=O)N2CCN(Cc3ccc4c(c3)OCO4)CC2)=C[C@@H](C2CC2)[C@@H]1CCCO ?
Avidin fluor: 3; RGS4-Gao reg: 51; RGS16-Gao HTS: 56; RGS7-Gao: 42*; GSH bead fluor: 20; RGS8-Gao: 67; RGS-Gao: 51*; Avidin counter: -1; RGS8-Gao single: 93; RGS7-Gao single: 87; RGS16-Gao single: 90; RGS4-Gao confirm: 90; RGS19-Gao single: 90

Results for COc1cccc(-c2csc3nc[nH]c(=O)c23)c1 ?
Avidin fluor: 12; RGS4-Gao reg: 99; RGS16-Gao HTS: 99; RGS7-Gao: 96; GSH bead fluor: 7; RGS8-Gao: 97

How did CC(=O)OC(C)CS(=O)(=O)c1ccccc1 (stereo not drawn) do in these assays?
Avidin fluor: 5; RGS4-Gao reg: 35*; RGS16-Gao HTS: 21*; RGS7-Gao: 30*; GSH bead fluor: 10; RGS8-Gao: 29*; Avidin counter: 1; RGS8-Gao single: 107; RGS7-Gao single: 102; RGS16-Gao single: 106; RGS4-Gao confirm: 102; RGS19-Gao single: 122

How did Cc1nnc(NC(=O)CSc2nnc(CCc3nc4ccccc4[nH]3)n2C)s1 do in these assays?
Avidin fluor: 8; RGS4-Gao reg: 103; RGS16-Gao HTS: 102; RGS7-Gao: 97; GSH bead fluor: 5; RGS8-Gao: 104
